# Measurements reported in the supplement of paper PMC3334620.
# Whole data set: some 33,000 sequences, median “E-score (-0.5 to 0.5)” near -0.012, cut for the highest 2% near 0.29. This excerpt belongs to a sample that is enriched for the highest values.
# Biological target: T1, Ybr033w (UniProt P38073)
# T1 sequence: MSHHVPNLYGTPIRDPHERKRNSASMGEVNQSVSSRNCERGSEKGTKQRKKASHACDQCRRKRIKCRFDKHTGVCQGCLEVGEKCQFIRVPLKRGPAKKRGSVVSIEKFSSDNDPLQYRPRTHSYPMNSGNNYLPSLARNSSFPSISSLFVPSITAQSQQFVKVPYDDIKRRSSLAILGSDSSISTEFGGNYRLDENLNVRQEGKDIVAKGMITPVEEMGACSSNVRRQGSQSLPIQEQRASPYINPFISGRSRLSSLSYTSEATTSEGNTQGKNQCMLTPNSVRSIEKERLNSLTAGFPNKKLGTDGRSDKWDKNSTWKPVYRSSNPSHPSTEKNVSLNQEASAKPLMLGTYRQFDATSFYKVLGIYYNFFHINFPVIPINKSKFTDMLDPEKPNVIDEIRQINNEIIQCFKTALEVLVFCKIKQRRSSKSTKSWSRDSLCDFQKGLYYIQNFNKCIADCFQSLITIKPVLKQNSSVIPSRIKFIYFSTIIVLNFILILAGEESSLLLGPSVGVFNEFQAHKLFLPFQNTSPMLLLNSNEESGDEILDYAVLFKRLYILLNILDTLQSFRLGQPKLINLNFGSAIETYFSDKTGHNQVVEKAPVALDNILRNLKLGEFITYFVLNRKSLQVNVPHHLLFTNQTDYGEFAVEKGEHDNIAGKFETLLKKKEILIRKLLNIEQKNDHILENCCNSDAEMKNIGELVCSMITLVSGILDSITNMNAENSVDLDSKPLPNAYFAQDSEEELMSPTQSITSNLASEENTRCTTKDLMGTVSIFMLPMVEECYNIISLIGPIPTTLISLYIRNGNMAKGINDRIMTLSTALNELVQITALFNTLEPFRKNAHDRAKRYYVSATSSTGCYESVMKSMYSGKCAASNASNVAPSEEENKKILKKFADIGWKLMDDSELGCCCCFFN
# Assay: PBM E-score (8-mer binding enrichment) (E-score (-0.5 to 0.5)); higher = stronger / more preferred TF binding
# Conditions: protein concentration: 200 nM; construct: GST-full length
# Procedure: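 Universal 'all 10-mer' protein binding microarrays (Agilent AMADID 015681) probed with GST-tagged S. cerevisiae TFs (full-length or DBD) made by in vitro transcription/translation (PURExpress), about 100-200 nM. Bound TF was detected with fluorescent anti-GST. Each ungapped 8-mer (which stands for itself and its reverse complement) is scored by the PBM enrichment score (E-score), a modified Wilcoxon-Mann-Whitney statistic from -0.5 to +0.5, computed with the Universal PBM Analysis Suite. Scale: above 0.35 generally sequence-specific binding.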
row,Sequence,PBM E-score
1,ATGACAAC,0.111
2,CTTAAAGA,-0.102
3,TATTTACA,0.21
4,ATATCCAC,0.145
5,AGAATATG,0.229
6,CCCACCAC,-0.0659
7,CCCCTATC,-0.337
8,ATTATATG,0.289
9,ATCTTGAA,0.187
10,GGAAATAA,0.284
11,AAATTTGG,0.0261
12,AGTTAATA,0.336
13,TCAAGAAA,0.291
14,GCAAATAA,0.322
15,GTTAATTA,0.266
16,GTTTTCAA,0.146
17,AGATTATC,0.301
18,GGAATTAC,0.291
19,AAGAAGAT,0.205
20,GGAGAACA,0.026
21,ACTTGGAC,0.127
22,ACTTATAT,0.328
23,AATTTATA,0.257
24,GTAAAGTA,0.174
25,AATTCACT,0.249

row,Sequence,PBM E-score
1,ATAATGGG,0.152
2,ATCAGAAA,0.044
3,ACTGCCAT,0.00233
4,CATACTGA,0.212
5,AAAAATTC,0.228
6,AACTTATG,0.223
7,AGGAACAG,-0.0964
8,TCACTGGA,0.00252
9,AACTTATA,0.353
10,CATAAATC,0.146
11,ACCTACCG,-0.0859
12,AATATCGG,0.198
13,CTTAGCTC,-0.12
14,CACTAGTA,0.0533
15,CGAATTAA,0.112
16,AAAATACT,0.301
17,ATAATCTA,0.294
18,AACTTGAA,0.251
19,AATATTCC,0.45
20,CATTGTAC,0.0182
21,CGATTAAA,0.174
22,AAACAATA,0.196
23,GAATAAGA,0.0352
24,ACCAACAC,-0.0108
25,ACAATCTC,0.0789

row,Sequence,PBM E-score
1,CTATTGAG,-0.0501
2,AAATTCAA,0.288
3,CTTAACTC,0.0941
4,CTTTCTCC,-0.103
5,GCTATTTA,0.132
6,CTCCGGAA,0.22
7,GCACACCA,-0.145
8,GAGTGAAA,0.129
9,GGATTAAC,0.441
10,AGTAGATC,0.164
11,CCAAGCTC,-0.0526
12,ACGATAAT,0.163
13,AAAAGACC,-0.141
14,CAGTTTGA,0.206
15,GACGCAGA,-0.127
16,ATGATCCA,0.162
17,AAAGCTCT,-0.262
18,CGGAATTC,0.0496
19,AACTGCTT,0.0101
20,AAAAATAT,0.349
21,TAAATACA,0.229
22,ATAGTTCA,0.202
23,ATAATTCG,0.294
24,AATGCATT,0.31
25,AAGTTGAG,0.0874

row,Sequence,PBM E-score
1,AGTCAAAT,0.188
2,TATCACAA,0.18
3,AGAACAAC,0.0473
4,AATTACAA,0.107
5,CTTATTAA,0.17
6,CCTTGCTA,0.00278
7,GAGAGTCA,-0.0369
8,CGGGGCAC,-0.319
9,ACATGATA,0.32
10,GGTTCTAC,-0.0153
11,ATTATTAC,0.343
12,GGACACAA,0.163
13,GGGATTAA,0.411
14,CTGATTTA,0.156
15,CGTAATTC,0.0565
16,GATTGTAC,0.0766
17,CAAAAAAA,0.293
18,TAAAATAA,0.261
19,ATCCGGAG,0.143
20,GAAGCGCC,-0.0866
21,AGCTGCCG,-0.115
22,AAATACTC,0.316
23,CTTCTTCC,0.0741
24,GGCCACCC,-0.214
25,AGAAATCC,0.0392

row,Sequence,PBM E-score
1,AAAGATAA,0.299
2,AATTAAGC,0.169
3,CGCCCAGA,-0.174
4,GAATTTAA,0.0723
5,ATTCTGAA,0.187
6,ATTAACAA,0.382
7,ATAGGTGG,-0.108
8,TGGGAACA,0.111
9,GGTTCTGA,-0.0472
10,AACAATTC,0.205
11,CTTTAGGC,-0.0153
12,AACCACAT,0.00349
13,GATATAGC,0.156
14,ATGAACAT,0.217
15,CATGAGGA,0.0386
16,ATTTACAA,0.31
17,GAACAAAC,0.345
18,ACAGCCTG,-0.0521
19,CTCGCAAC,-0.052
20,ATATTCTG,0.157
21,ACACTCTA,0.121
22,AGCCTATA,0.0186
23,GGGGAGGA,-0.205
24,ACCAGAGA,0.0781
25,AGGAATAT,0.353

row,Sequence,PBM E-score
1,AAGTAATA,0.0769
2,GGGATAAA,0.317
3,ATTATCGA,0.0687
4,CATCTCAA,0.119
5,TAATACTA,0.362
6,ACGCGACC,-0.208
7,CCCACAAC,-0.108
8,CAGTATCA,-0.0137
9,CACCTCAC,0.0264
10,CCTGCACG,-0.159
11,ACGGAAAG,0.0247
12,ATAATCGG,0.162
13,CCTATTTC,0.124
14,ATTTTCTG,0.0635
15,GTAAGTCA,0.0193
16,CCGGGTGC,-0.181
17,AATAAATT,0.314
18,TTAAAAAA,0.306
19,TAGACAGA,0.157
20,CATTAATG,0.23
21,AAGTTTAA,0.139
22,ACGTCAGG,-0.168
23,AAAATGAC,0.15
24,CCGGATCC,-0.129
25,CTTGTGCC,-0.354

row,Sequence,PBM E-score
1,AGGAAGAC,-0.214
2,CATCTTCC,0.0897
3,CACACTGA,-0.19
4,ATCATTTC,0.258
5,GAGTTAAA,0.0599
6,CCGAAGGC,-0.11
7,ATTTTACG,0.328
8,AGTAGCTG,0.0396
9,ATTATTCG,0.328
10,CAGGTGAA,0.0712
11,AGAACGTA,0.0159
12,TATCCGCA,0.306
13,AGTTATTA,0.173
14,AAAGCAAT,0.16
15,ACTGCACC,-0.018
16,ATTAATTA,0.387
17,CCGAATAG,0.0196
18,CTGTTAAA,0.109
19,ACATCAGG,0.038
20,CGGTGATA,0.178
21,ATTTTTGG,0.0437
22,AGCTGGCC,-0.179
